# Shown are actives, neighbours in structure and some others; about 6.3% of the full set was active somewhere.
# Autofluor 339 – intrinsic fluorescence of library compounds, ex339/em460 – biochemical, MLSMR library, data from DPM-DC assay, artefact control, profiling panel | compound autofluorescence, ex339/em460 nm, NADH buffer; hits give high values; 1 = no-compound wells, NADH background | fluorescence fold increase at 10 µM | actives 5.5% (n = 65,000);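 active = at 10 µM, mean starting fluorescence two-fold or more over control wells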;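 also: signal is the first read of a kinetic run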
# A340 absorber – compound light absorbance at 340 nm, profiling panel, artefact control, biochemical, MLSMR library, data from PS, PMK, MK assays; compound absorbance at 340 nm, fold over control; 65,000 tested, under 10 active; AID 708, 2007; fold change at 10 µM;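 active = at 10 µM dose, initial 340 nm absorbance at least 2 fold that of control wells; inactive = change under 2 fold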;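 also: initial absorbance extrapolated from kinetic A340 decline of NADH oxidation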
# NADH enzymes – inhibitors of PK/LDH coupling enzymes, profiling panel, artefact control, biochemical, MLSMR library | coupled PK/LDH NADH assays, four targets | IC50, µM (top dose mostly 10 µM), without a hit: at the top dose inhibition | actives 0.02% (n = 65,000) | AID 774, 2007;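 active = single-dose screening hits from any of four coupled enzyme assays that gave an IC50 when retested across doses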;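 also: the DPM-DC format reads NADH fluorescence rather than 340 nm absorbance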
# MK inhibit – S. pneumoniae MK inhibitors, primary screen, biochemical, PK/LDH-coupled NADH absorbance; mevalonate kinase [Streptococcus pneumoniae D39]; purified MK, PK/LDH-coupled NADH absorbance 340 nm; inhibition, % at 10 µM; actives 0.48% (n = 65,000); AID 555, 2006;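 active = ranked among the strongest by inhibition in the single 10 µM screen, a fixed top-ranked set picked for dose follow-up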
# DPM-DC inhibit – S. pneumoniae DPM-DC inhibitors, primary screen, biochemical, PK/LDH-coupled NADH fluorescence; calls only at 10 µM; actives 0.49% (n = 65,000); purified DPM-DC; AID 556, 2006; diphosphomevalonate decarboxylase (Streptococcus pneumoniae D39);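 active = the 320 compounds with the highest percent inhibition in the single-dose primary screen, excluding strongly autofluorescent ones, cut at about 32% in these data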;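 also: kinetic rate of NADH fluorescence loss reporting ADP formed by the decarboxylase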
# PMK inhibit – S. pneumoniae PMK inhibitors, primary screen, biochemical, mevalonate pathway, pilot trial included. phosphomevalonate kinase (Streptococcus pneumoniae D39). purified PMK, PK/LDH-coupled NADH absorbance 340 nm. inhibition, % at 10 µM. actives 0.49% (n = 65,000). AID 539, 2006;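 active = top-ranked compounds by inhibition in the single 10 µM screen, taking a fixed number of the strongest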;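 also: 0% = full reaction with DMSO carrier and 100% = background rate without enzyme reaction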
# Starred values were filed as active, the others as inactive; i = inactive; x = no result given; + = active, no number.
SMILES,Autofluor 339,A340 absorber,NADH enzymes,MK inhibit,DPM-DC inhibit,PMK inhibit
COc1ccc2nc(CC(C)(C)CC(=O)O)c[n+]([O-])c2c1,2.9*,1,6%,13,x,7
Cc1nc2cc(C(F)(F)F)ccc2n1C1CCN(CC(=O)NC(C)(C)C)CC1,1.1,0.97,6%,7,i,11
COc1cc2c(cc1NCc1ccccn1)oc1ccccc12,2.4*,1,3%,4,x,4
CCCn1c(CCC(=O)O)ccc1-c1cccs1,0.33,1,6%,9,x,3
CC1(C)CC(=O)C2=C(C1)N(CCN1CCOCC1)C1=C(C(=O)CC(C)(C)C1)C2c1cccc(Cl)c1,4.3*,0.99,0%,x,x,0
Nn1c(Nc2ccccc2)nc2ccccc2c1=O,1.1,1,3%,4,i,5
Cc1nc(NC(=O)c2ccco2)sc1C(=O)Nc1ccc(Br)cc1,1.2,1.2,10%,0,i,25*
Cc1ccc(C)c(-n2c(CNc3ccc(F)cc3)nnc2SCC(N)=O)c1,1.1,1,8%,2,i,22
COC(=O)C(Cc1ccccc1)NC(=O)CSc1nc(N)cc(=O)[nH]1 (configuration not stated),1.1,0.99,7%,0,i,16
O=C(COc1ccccc1)Nc1nn[nH]n1,1.1,1,2%,3,i,4
CCN(CC)Cc1c(O)ccc2c(C)c(CC(=O)OC)c(=O)oc12,2.4*,1.2,6%,6,x,5
CCN(CC)CCCN(Cc1cc2cc3c(cc2[nH]c1=O)OCCO3)C(=O)Nc1ccccc1,3*,1,18%,9,+,10
CN1CC(=O)NC1=NC(=O)C12CC3CC(CC(C3)C1)C2,0.6,1,17%,0,+,11
CCc1c(C)nc(N)n2c(SCC(=O)N3CCN(c4ccccc4F)CC3)nnc12,1.1,1,4%,x,i,7
CCOc1cc(-c2nnc(-c3ccco3)o2)cc(OCC)c1OCC,2*,1,9%,4,i,2
CC(=O)Nc1nc2n(n1)C(c1ccccc1)C=C(c1ccccc1)N2 (configuration not stated),1.8,1.1,12%,7,i,12
O=C(NC(C(=O)c1ccccc1)N1CCCCC1)c1ccccc1 (configuration not stated),1.1,1,4%,2,i,9
COc1ccc2[nH]c3c(c2c1)CCn1c-3nc2ccccc2c1=O,2.2*,1.1,5%,9,x,0
COCCn1cc(C(=O)N2CCN(C)CC2)c2c3ccccc3n(C)c2c1=O,4.6*,1.1,6%,0,x,11
CCOC(=O)c1c(NC(=O)c2cccs2)sc2c1CCC2,2.3*,1.1,1%,2,x,0
CC(C)(CO)NC(=O)C(c1ccccc1)c1ccccc1,1.1,1,36%,11,+,0
O=C(NCCN1CCCC1)c1cc(-c2ccncc2)nc2ccc(S(=O)(=O)N3CCOCC3)cc12,1.1,1,3%,1,i,7
O=C(NCCOc1ccccc1)c1cc2ccccc2o1,1.1,0.99,4%,9,i,2
COn1c(SC2CCCCC2)nc2ccccc2c1=O,1.1,1,3%,6,i,2
Brc1c(OCCOCCn2cncn2)ccc2ccccc12,1.1,1,3%,5,i,4
SMILES,Autofluor 339,A340 absorber,NADH enzymes,MK inhibit,DPM-DC inhibit,PMK inhibit
COc1nc2ccccc2cc1-c1noc(-c2cccnc2)n1,1.5,1,7%,7,i,13
COc1ccc2[nH]c(C(=O)O)c(NS(=O)(=O)c3ccc(OC)c(OC)c3)c2c1,2.2*,1.1,14%,4,i,11
CCCNC(=O)c1c(N)n(-c2cccc(OC)c2)c2nc3ccccc3nc12,3.8*,1,10%,12,x,7
O=C(NCc1ccco1)c1ccccc1NS(=O)(=O)c1ccc2c(c1)OCCO2,2.9*,1.1,11%,0,+,0
CC(=O)c1ccc(N2CCN(c3ccc(C(F)(F)F)cn3)CC2)cc1,1.2,1.1,17%,10,i,40*
O=C1CSC(c2nn(-c3ccccc3)cc2-c2cc3ccccc3oc2=O)N1Cc1ccco1 (configuration not stated),2.3*,1.1,11%,8,x,14
CCOC(=O)c1sc(NC(=O)CCn2nnc3ccccc32)c(C(=O)OCC)c1C,1.2,1,8%,0,i,23
CCOc1nc(-c2ccccc2)ccc1-c1noc(COc2ccccc2)n1,2.9*,1.1,3%,0,i,8
CCCn1c(=S)[nH]c2cc(C(=O)NCC3CCCO3)ccc2c1=O (configuration not stated),1.1,1.1,4%,7,i,5
COn1c(C)c(C(C)=O)c2c3nonc3ccc21,3*,1,15%,11,i,14
CC(=O)NC12CC3CC(C1)CC(C(=O)OCC(=O)Nc1ncc(Cl)cc1Cl)(C3)C2,1.1,1,0%,0,i,0
CC(C)OC(=O)CCC1(C(=O)O)CCC(=O)NC1 (configuration not stated),1,0.99,12%,11,i,25*
Cc1nc2ccccc2n1-c1nc(-c2ccco2)cc(C(F)(F)F)n1,1.8,1.1,5%,3,i,13
O=S(=O)(c1ccc2c(c1)OCCO2)N(Cc1ccc(F)cc1)Cc1nnc(-c2cccs2)o1,1,0.99,2%,3,i,10
Cc1ccnc(N2C(=O)OC(C)(C)C2(C)O)c1 (configuration not stated),1.1,1,6%,6,i,12
Nc1c(C(=O)NCCN2CCOCC2)c2nc3ccccc3nc2n1CCc1ccccc1,3.9*,1,10%,13,x,6
O=C1C(=O)N(CCN2CCOCC2)C(c2ccncc2)/C1=C(/O)c1ccc2c(c1)OCO2 (configuration not stated),1.1,1.1,26%,79*,i,0
COCCCNC(=O)c1c(N)n(-c2cccc(S(N)(=O)=O)c2)c2nc3ccccc3nc12,3*,1,3%,10,x,6
COc1ccc(N(CC(=O)NCc2cccs2)S(=O)(=O)c2cccnc2)cc1,1,1.1,20%,47*,i,10
CCOc1ccccc1C1CC(c2ccc(F)cc2)Nc2nc(N)nn21 (configuration not stated),1.1,1,5%,5,i,9
Nc1c(C(=O)NCCN2CCOCC2)c2nc3ccccc3nc2n1-c1cccc(F)c1,5.1*,1.1,9%,11,x,6
CCOc1cc2c(C#N)c(N3CCOCC3)nc(N)c2c(N)n1,5.1*,1.1,3%,3,x,2
C=CCn1c(=NC(=O)C2CC2)sc2cc(NC(C)=O)ccc21,2.1*,1.1,16%,10,x,21

# Screening results from PubChem BioAssay.
